From ChEMBL document CHEMBL5606458, “ASAP - ZIKV NS2B-NS3 protease fluorescence single point” (2024)
Among all 2,700 compounds or so, about 160 (5.9%) showed an effect of 50% or more. The entries come from a sample that favours strong results as a whole.

Molecular target: Nonstructural protein 3 (Zika virus) (UniProt A0A024AXB9)
Sequence (A0A024AXB9 as listed by the source): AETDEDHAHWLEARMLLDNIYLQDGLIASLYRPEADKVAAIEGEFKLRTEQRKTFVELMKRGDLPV

## c1cnc2c(C3CCN(Cc4c[nH]c5ncccc45)CC3)c[nH]c2c1
PRVABC59, Concentration 49.5 uM, Number of replicates 2.0, Standard deviation 1.618110911749522 %
  inhibition: 7.76%
PRVABC59, Concentration 99.01 uM, Number of replicates 2.0, Standard deviation 1.5506891039488269 %
  inhibition: 16.5%
PRVABC59, Concentration 198.0 uM, Number of replicates 2.0, Standard deviation 1.1046722712184134 %
  inhibition: 29.8%

## c1ccc2c(CN3CCC(c4c[nH]c5cccnc45)CC3)c[nH]c2c1
PRVABC59, Concentration 49.5 uM, Number of replicates 2.0, Standard deviation 1.80837898184189 %
  inhibition: 63.8%
PRVABC59, Concentration 99.01 uM, Number of replicates 2.0, Standard deviation 1.3316731742493602 %
  inhibition: 74.9%
PRVABC59, Concentration 198.0 uM, Number of replicates 2.0, Standard deviation 0.976733320927472 %
  inhibition: 81.5%

## O=C1NCc2ccccc2C12CCN(CCn1cc(-c3ccccc3)cn1)CC2
PRVABC59, Concentration 49.5 uM, Number of replicates 2.0, Standard deviation 2.8974171324862783 %
  inhibition: -1.24%
PRVABC59, Concentration 99.01 uM, Number of replicates 2.0, Standard deviation 3.3976160570541145 %
  inhibition: 2.72%
PRVABC59, Concentration 198.0 uM, Number of replicates 2.0, Standard deviation 1.9883423160607387 %
  inhibition: 8.7%

## CCn1ccnc(N2CC[C@H](c3ccncc3)C2)c1=O
PRVABC59, Concentration 50.0 uM, Number of replicates 2.0, Standard deviation 13.086126440978003 %
  inhibition: 15.5%
PRVABC59, Concentration 100.0 uM, Number of replicates 2.0, Standard deviation 1.9353273126054316 %
  inhibition: 11.2%
PRVABC59, Concentration 200.0 uM, Number of replicates 2.0, Standard deviation 4.176368308171179 %
  inhibition: 19%

## Cc1nc([C@H]2CCCNC2)[nH]c1C(=O)Nc1ccccn1
PRVABC59, Concentration 49.5 uM, Number of replicates 2.0, Standard deviation 0.17090445918731104 %
  inhibition: 8.49%
PRVABC59, Concentration 99.01 uM, Number of replicates 2.0, Standard deviation 0.26430592158490923 %
  inhibition: 17.8%
PRVABC59, Concentration 198.0 uM, Number of replicates 2.0, Standard deviation 0.13314627771815937 %
  inhibition: 30.2%

## c1ccc2c(CN3CCC[C@H](c4c[nH]c5ccccc45)C3)c[nH]c2c1
PRVABC59, Concentration 50.0 uM, Number of replicates 2.0, Standard deviation 1.0176784784936235 %
  inhibition: 17.6%
PRVABC59, Concentration 100.0 uM, Number of replicates 2.0, Standard deviation 1.399627381040445 %
  inhibition: 30%
PRVABC59, Concentration 200.0 uM, Number of replicates 2.0, Standard deviation 0.26403213565698247 %
  inhibition: 45.3%

## c1cc(CN2CCC(c3c[nH]c4cccnc34)CC2)c2[nH]ncc2c1
PRVABC59, Concentration 49.5 uM, Number of replicates 2.0, Standard deviation 1.1670691631522456 %
  inhibition: 7.96%
PRVABC59, Concentration 99.01 uM, Number of replicates 2.0, Standard deviation 0.8238130905871536 %
  inhibition: 15.7%
PRVABC59, Concentration 198.0 uM, Number of replicates 2.0, Standard deviation 0.8191324301789277 %
  inhibition: 25.9%

## c1ccc2c(CN3CCC(c4c[nH]c5cccnc45)CC3)n[nH]c2c1
PRVABC59, Concentration 49.5 uM, Number of replicates 2.0, Standard deviation 0.6456276790258886 %
  inhibition: 55.4%
PRVABC59, Concentration 99.01 uM, Number of replicates 2.0, Standard deviation 0.2001199802254866 %
  inhibition: 70.2%
PRVABC59, Concentration 198.0 uM, Number of replicates 2.0, Standard deviation 0.3311541950710681 %
  inhibition: 79.4%

## c1cc(CN2CCC(c3c[nH]c4cccnc34)CC2)c2cn[nH]c2c1
PRVABC59, Concentration 49.5 uM, Number of replicates 2.0, Standard deviation 0.9568639478402843 %
  inhibition: 4.4%
PRVABC59, Concentration 99.01 uM, Number of replicates 2.0, Standard deviation 0.8012763277514082 %
  inhibition: 10%
PRVABC59, Concentration 198.0 uM, Number of replicates 2.0, Standard deviation 3.635563550314553 %
  inhibition: 17.8%

## c1ccc2c([C@H]3CCN(CC4CCOCC4)C3)c[nH]c2c1
PRVABC59, Concentration 49.5 uM, Number of replicates 2.0, Standard deviation 2.5997737280788282 %
  inhibition: 6.89%
PRVABC59, Concentration 99.01 uM, Number of replicates 2.0, Standard deviation 3.698865419379611 %
  inhibition: 11.8%
PRVABC59, Concentration 198.0 uM, Number of replicates 2.0, Standard deviation 1.139250220086327 %
  inhibition: 22.2%

## c1cnc2c(CN3CCC(c4c[nH]c5cccnc45)CC3)c[nH]c2c1
PRVABC59, Concentration 49.5 uM, Number of replicates 2.0, Standard deviation 0.7260748860651783 %
  inhibition: 51.4%
PRVABC59, Concentration 99.01 uM, Number of replicates 2.0, Standard deviation 0.6197542344872328 %
  inhibition: 66.3%
PRVABC59, Concentration 198.0 uM, Number of replicates 2.0, Standard deviation 0.45379950118904117 %
  inhibition: 74.9%

## CCn1ccnc(N2CCC(c3c[nH]c4ccccc34)CC2)c1=O
PRVABC59, Concentration 49.5 uM, Number of replicates 2.0, Standard deviation 0.010362729937070537 %
  inhibition: 13.2%
PRVABC59, Concentration 99.01 uM, Number of replicates 2.0, Standard deviation 0.987094027815814 %
  inhibition: 22.1%
PRVABC59, Concentration 198.0 uM, Number of replicates 2.0, Standard deviation 0.3108960594532158 %
  inhibition: 8.34%

## c1ccc2c(CN3CC[C@H](c4c[nH]c5ccccc45)C3)c[nH]c2c1
PRVABC59, Concentration 50.0 uM, Number of replicates 2.0, Standard deviation 0.9766631885715499 %
  inhibition: 20.3%
PRVABC59, Concentration 100.0 uM, Number of replicates 2.0, Standard deviation 0.28966551174652017 %
  inhibition: 37.5%
PRVABC59, Concentration 200.0 uM, Number of replicates 2.0, Standard deviation 1.348359280162217 %
  inhibition: 55.9%

## CCn1ccc2cc(CN3CCC(c4c[nH]c5cccnc45)CC3)ccc21
PRVABC59, Concentration 49.5 uM, Number of replicates 2.0, Standard deviation 2.8809639300582925 %
  inhibition: 3.93%
PRVABC59, Concentration 99.01 uM, Number of replicates 2.0, Standard deviation 1.8463057507050853 %
  inhibition: 15.6%
PRVABC59, Concentration 198.0 uM, Number of replicates 2.0, Standard deviation 0.9205600012321524 %
  inhibition: 34.4%

## CCOc1cc(COc2cccnc2F)nc(N2CCNCC2)n1
PRVABC59, Concentration 49.5 uM, Number of replicates 2.0, Standard deviation 1.6064643888068098 %
  inhibition: 4.13%
PRVABC59, Concentration 99.01 uM, Number of replicates 2.0, Standard deviation 0.9927585642556782 %
  inhibition: 12.5%
PRVABC59, Concentration 198.0 uM, Number of replicates 2.0, Standard deviation 0.42007662758371656 %
  inhibition: 31.7%

## O=C(Cn1ccc2cccnc21)N1CC[C@H](c2c[nH]c3ccccc23)C1
PRVABC59, Concentration 49.5 uM, Number of replicates 2.0, Standard deviation 2.6403237167933415 %
  inhibition: 8.06%
PRVABC59, Concentration 99.01 uM, Number of replicates 2.0, Standard deviation 2.1942883394495833 %
  inhibition: 14.3%
PRVABC59, Concentration 198.0 uM, Number of replicates 2.0, Standard deviation 1.481657960884592 %
  inhibition: 24.1%

## N[C@H]1CC[C@@H](NC(=O)[C@@H](NC(=O)OCc2ccccc2)c2ccc(OCc3ccccc3)cc2)C1
PRVABC59, Concentration 49.5 uM, Number of replicates 2.0, Standard deviation 1.7270227515739174 %
  inhibition: 10.7%
PRVABC59, Concentration 99.01 uM, Number of replicates 2.0, Standard deviation 1.537724733346876 %
  inhibition: 44.6%
PRVABC59, Concentration 198.0 uM, Number of replicates 2.0, Standard deviation 0.3345151533587208 %
  inhibition: 79.2%

## O=C(N[C@@H](C(=O)NC1CCNCC1)c1ccc(OCc2ccccc2)cc1)OCc1ccccc1
PRVABC59, Concentration 49.5 uM, Number of replicates 2.0, Standard deviation 1.3674946237357393 %
  inhibition: 8.84%
PRVABC59, Concentration 99.01 uM, Number of replicates 2.0, Standard deviation 2.2060968748779715 %
  inhibition: 27.2%
PRVABC59, Concentration 198.0 uM, Number of replicates 2.0, Standard deviation 0.9505739521685185 %
  inhibition: 59.8%

## N[C@H]1CC[C@H](NC(=O)[C@@H](NC(=O)OCc2ccccc2)c2ccc(OCc3ccccc3)cc2)C1
PRVABC59, Concentration 49.5 uM, Number of replicates 2.0, Standard deviation 1.2628524282528915 %
  inhibition: 15.2%
PRVABC59, Concentration 49.5 uM, Number of replicates 2.0, Standard deviation 5.748962140815482 %
  inhibition: 7.84%
PRVABC59, Concentration 99.01 uM, Number of replicates 2.0, Standard deviation 1.1046736199175657 %
  inhibition: 52.6%
PRVABC59, Concentration 99.01 uM, Number of replicates 2.0, Standard deviation 4.807656617809298 %
  inhibition: 46.8%
PRVABC59, Concentration 198.0 uM, Number of replicates 2.0, Standard deviation 0.1296531469135765 %
  inhibition: 80.8%
PRVABC59, Concentration 198.0 uM, Number of replicates 2.0, Standard deviation 1.4858618561424626 %
  inhibition: 83.4%

## N[C@@H]1CC[C@H](NC(=O)[C@@H](NC(=O)OCc2ccccc2)c2ccc(OCc3ccccc3)cc2)C1
PRVABC59, Concentration 49.5 uM, Number of replicates 2.0, Standard deviation 0.3008027321718269 %
  inhibition: 7.24%
PRVABC59, Concentration 99.01 uM, Number of replicates 2.0, Standard deviation 0.0103741938798655 %
  inhibition: 43%
PRVABC59, Concentration 198.0 uM, Number of replicates 2.0, Standard deviation 1.7866649254890776 %
  inhibition: 79.8%
